Results filed as inconclusive are left out. Values without a mark were called inactive. Active and inactive are the calls of the source. The call rests on the fitted dose curve; in most records, active means well fitted cell-killing curve with a large enough effect; inconclusive means small, poorly fitted or top-dose-only effect, or effect the other way; inactive means flat fitted curve, though single readings scatter.
tested on: Es-2; experiment: Primary qHTS to identify gynecologic anti-cancer compounds using libraries of approved drugs and bioactive compounds (AID 1345084); conditions: Gynecologic cancer cell panel viability, ATPlite luminescence, 48 h; series mostly up to 57.5 µM; activity change, negative = cytotoxicity: at the top concentration; further: nearly all actives have a fitted effect of over 55% in size
Outline: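 ATP-based viability (ATPlite), 1,000 cells/well, 16 h pre-incubation, 48 h compound at 37 C, 5% CO2, 15 min RT before read.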
On the % scale 0 is the no-effect control and ±100 the full control effect; potency means the concentration at half of the fitted maximal effect.

Row | SMILES | activity change, negative = cytotoxicity | Potency
1 | COC(=O)c1ccc(OC(CO)C(O)c2ccc(O)c(OC)c2)c(OC)c1 (stereo not given) | -8.65% [at 38.5 µM] | 
2 | COc1ccc2nc(S(=O)(=O)Cc3ncc(C)c(OC)c3C)[nH]c2c1 | 0.658% | 
3 | CC(=O)c1cc2c(cc1O)OC(C)(C)C=C2 | 3.71% | 
4 | COc1ccc([C@@]2(O)c3c(ccc(CC=C(C)C)c3O)NC(=O)[C@@H]2OC)cc1 | 2.61% [at 38.5 µM] | 
5 | COC(=O)C1=CO[C@@H](O[C@@H]2O[C@H](CO)[C@@H](O)[C@H](O)[C@H]2O)[C@H]2[C@@H]1C=C[C@@]21C=C([C@H](C)O)C(=O)O1 | 3.79% [at 25.3 µM] | 
6 | c1ccc(N2CCN(CCc3nn[nH]n3)CC2)cc1 | -0.384% | 
7 | Cc1cc2c(c(=O)[nH]1)OC(C(O)CC(C)C)O2 (stereo not given) | -9.29% | 
8 | CC(=O)c1ccc2c(c1)C(O)C(C(C)(C)O)O2 (stereo not given) | -0.74% | 
9 | CC1(C)CC[C@]2(C(=O)O[C@@H]3O[C@H](CO[C@@H]4O[C@H](CO)[C@@H](O)[C@H](O)[C@H]4O[C@@H]4O[C@H](CO)[C@@H](O)[C@H](O)[C@H]4O)[C@@H](O)[C@H](O[C@@H]4O[C@H](CO)[C@@H](O)[C@H](O)[C@H]4O)[C@H]3O)CC[C@]3(C)C(=CCC4[C@@]5(C)CC[C@@H](O)[C@@](C)(C(=O)O[C@@H]6O[C@H](CO)[C@@H](O)[C@H](O)[C@H]6O)C5CC[C@]43C)[C@@H]2C1 (stereo not given in full) | 0.72% [at 6.55 µM] | 
10 | CC1=C(C)C(=O)OC(C(C)C2CCC3C4CC=C5CC(OC6OC(COC7OC(CO)C(O)C(O)C7O)C(O)C(O)C6O)CC(O)C5(C)C4CCC23C)C1 (stereo not given) | -1.74% [at 25.3 µM] | 
11 | CC(C)=CCC[C@](C)(O)[C@H]1CC[C@]2(C)[C@@H]1[C@H](O)CC1[C@@]3(C)CC[C@H](O)C(C)(C)C3[C@@H](O[C@@H]3O[C@H](CO)[C@@H](O)[C@H](O)[C@H]3O[C@@H]3OC[C@@H](O)[C@H](O)[C@H]3O)C[C@]12C (stereo not given in full) | 4.91% [at 25.3 µM] | 
12 | C[C@@H]1CC[C@@]2(OC1)O[C@H]1C[C@H]3[C@@H]4CC=C5C[C@@H](O)CC[C@]5(C)[C@H]4CC[C@]3(C)[C@H]1[C@@H]2C | 6.01% [at 25.3 µM] | 
13 | CC(C)[C@@H](CS(=O)(=O)C(C)C)N1C(=O)[C@@](C)(CC(=O)O)C[C@H](c2cccc(Cl)c2)[C@H]1c1ccc(Cl)cc1 | 10.7% | 
14 | CC(C)=CCC[C@](C)(O[C@@H]1O[C@H](CO)[C@@H](O)[C@H](O)[C@H]1O)[C@H]1CC[C@]2(C)[C@@H]1[C@H](O)CC1[C@@]3(C)CC[C@H](O)C(C)(C)C3[C@@H](O[C@@H]3O[C@H](CO)[C@@H](O)[C@H](O)[C@H]3O)C[C@]12C (stereo not given in full) | 1.58% [at 25.3 µM] | 
15 | C/C=C(/COC(=O)/C(C)=C/C)C(=O)OC(CC)c1ccc(OC)c(OC)c1 (stereo not given) | 3.02% [at 38.5 µM] | 
16 | COc1ccc2cc(C(C)C(=O)Oc3ccc(C(N)=S)cc3)ccc2c1 (stereo not given) | -3.54% | 
17 | C/C=C1\[C@H](O[C@@H]2O[C@H](CO)[C@@H](O)[C@H](O)[C@H]2O)OC=C(C(=O)OC)[C@H]1CC(=O)O | 6.17% [at 25.3 µM] | 
18 | C[C@@H]1O[C@@H](O[C@H]2[C@H](OC(=O)[C@]34CCC(C)(C)C[C@H]3C3=CCC5[C@@]6(C)C[C@H](O)[C@H](O[C@@H]7O[C@H](CO)[C@@H](O[C@H]8OC[C@](O)(CO)[C@H]8O)[C@H](O)[C@H]7O)[C@@](C)(CO)C6[C@H](O)C[C@@]5(C)[C@]3(C)C[C@H]4O)OC[C@H](O)[C@@H]2O)[C@H](O)[C@H](O)[C@H]1O[C@@H]1OC[C@@H](O)[C@H](O[C@@H]2OC[C@](O)(CO)[C@H]2O)[C@H]1O (stereo not given in full) | 0.233% [at 6.55 µM] | 
19 | CC(C)C(=O)OC[C@H]1O[C@H](O[C@H]2O[C@H](CO)[C@@H](O)[C@H](O)[C@H]2O)[C@H](O)[C@@H](O)[C@@H]1O | 7.24% [at 25.3 µM] | 
20 | O=C(COc1cccc2c(=O)[nH]ccc12)c1ccccc1 | 15.8% | 

Row | SMILES | activity change, negative = cytotoxicity | Potency
21 | CC(=O)N1CCN(Cc2ccc([C@H](C)Nc3nccc(N4C(=O)OC[C@@H]4C(C)C)n3)cc2)CC1 | 1.39% | 
22 | CCC(Nc1ncnc2nc[nH]c12)c1nc2cccc(F)c2c(=O)n1-c1ccccc1 (stereo not given) | -4.99% | 
23 | CC(C(O)/C=C/C(C)(C)O)C1CCC2(C)C3C(=O)C=C4C(CCC(O)C4(C)C)C3(C)CCC12C (stereo not given) | 5.61% [at 25.3 µM] | 
24 | c1ccc(-c2ncc(CN3CCN(c4ncccn4)CC3)[nH]2)cc1 | 9% | 
25 | CC[C@@H](O)C[C@@H]1C(C)=C[C@@H]2CCCC[C@@H]2[C@@]1(C)C(=O)O | 2.65% | 
26 | O=C(/C=C/c1ccc(O)cc1)OC1[C@H](O)CC(O)(C(=O)O)C[C@H]1O (stereo not given in full) | 4.1% [at 38.5 µM] | 
27 | O=[N+]([O-])c1cn2c(n1)OCC(OCc1ccc(OC(F)(F)F)cc1)C2 (stereo not given) | 2.25% | 
28 | C=C1CCC2C(C)(C)CCC[C@]2(C)[C@H]1C/C=C(\CO)C(=O)C(=O)O (stereo not given in full) | -0.124% [at 38.5 µM] | 
29 | C=CC[C@]12C[C@@H](OC)C(=O)C(OC)=C1O[C@@H](c1cc(OC)c3c(c1)OCO3)[C@@H]2C | 6.13% [at 25.3 µM] | 
30 | COCC1OC(OC(C)(C)C2CCC3(C)C=C(C4CCC5C4(C)CC(O)C4OC(C(C)(C)OC6OC(CO)C(O)C(O)C6NC(C)=O)CCC45C)CCC3O2)C(NC(C)=O)C(O)C1O (stereo not given) | 0.877% [at 11.6 µM] | 
31 | CCCCc1nc2cc(/C=C/C(=O)NO)ccc2n1CCN(CC)CC |  | 3.16 µM (active)
32 | CN1CCc2nc(C(=O)N[C@@H]3C[C@@H](C(=O)N(C)C)CC[C@@H]3NC(=O)C(=O)Nc3ccc(Cl)cn3)sc2C1 | -2.79% | 
33 | C[C@@]1(O)[C@H](O)[C@@H](CO)O[C@H]1n1ccc(N)nc1=O | -16.4% | 
34 | COc1ccc(-c2nc(-c3ccc(-c4cccc(Cl)c4)o3)[nH]c2-c2ccc(OC)cc2)cc1 | 2.6% | 
35 | CCOCCn1nc(CC)c2nc(N3CCC(C(=O)O)CC3)nc(Nc3cc(C)ccn3)c21 | 3.93% | 
36 | C=CCC1=C[C@]2(OC)[C@H](C)[C@@H](c3ccc(O)c(OC)c3)O[C@]2(OC)CC1=O | 6.62% [at 38.5 µM] | 
37 | Cc1ccc(Cc2c(C)nc3nc(SCC(=O)NCCN4CCNCC4)nn3c2C)cc1 | -10.7% | 
38 | CC1CC[C@]2(C(=O)O)CC[C@]3(C(=O)O)C(=CCC4[C@@]5(C)CC[C@H](OC6OC(C)C(O)C(OC7OC(CO)C(O)C(O)C7O)C6O)C(C)(C)C5CC[C@]43C)C2C1C (stereo not given in full) | 4.53% [at 25.3 µM] | 
39 | C=C1CC[C@@H]2[C@@](C)(CO[C@@H]3O[C@H](CO)C(O)[C@H](O)C3O)[C@H](O)CC[C@@]2(C)[C@@H]1CC/C(C)=C/CO (stereo not given in full) | 9.56% [at 11.6 µM] | 
40 | O=C(Nc1ccc(-c2ccncc2)cc1)N[C@H](CO)c1ccccc1 | 6.38% | 

Reference: PubChem BioAssay (NCATS)
